Structures are written as SMILES. This is part of a sample that, as a whole, favours compounds with a hit. Of some 83,000 tested, about 20% had one in any assay.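 Compound tested at a single concentration for 48 hours in 96-well plates; a percent growth value below 10 was scored as active.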 Unmarked numbers belong to inactive results. Active and inactive are the calls of the source.

The values that follow come from PubChem BioAssay (NCI).

Test systems include SK-MEL-2 melanoma; EKVX NSCLC; SN12C renal; UO-31 renal; TK-10 renal; ACHN renal; CAKI-1 renal; A498 renal; CCRF-CEM leukemia; MOLT-4 leukemia; SR leukemia; RPMI-8226 leukemia; OVCAR-8 ovarian; OVCAR-5 ovarian; OVCAR-4 ovarian; SK-OV-3 ovarian; IGROV1 ovarian; OVCAR-3 ovarian; HS 578T breast; NCI/ADR-RES ovarian.
Holding throughout (assay): NCI-60 one-dose screen, 48 h (100 = growth as untreated, 0 = no growth, -100 = all killed)
What all share (settings): 10 µM unless noted

On to `CCCNC(=O)Nc1ccc2cc3ccc(NC(=O)NCCC)cc3nc2c1`, for which the growth in the assay on SK-MEL-2 melanoma was 84.7%; with EKVX NSCLC it was 97.8%; in the assay on SN12C renal, 94.5%; with UO-31 renal, 76.1%; in the assay on TK-10 renal, 115%; with ACHN renal, 78.1%. Further, the growth with CAKI-1 renal is 104%; with A498 renal, 71.4%; with CCRF-CEM leukemia, 47.4%; in the assay on MOLT-4 leukemia it was 84.8%; in the assay on SR leukemia, 37.2%; in the assay on RPMI-8226 leukemia, 76.1%. In addition, the growth was 74.5% with OVCAR-8 ovarian; 90.1% with OVCAR-5 ovarian; 65.2% in the assay with OVCAR-4 ovarian; 95.1% in the assay with SK-OV-3 ovarian; 34.4% with IGROV1 ovarian; 70.1% in the assay with OVCAR-3 ovarian. Moreover, the growth in the assay on HS 578T breast is 48.4%; in the assay with NCI/ADR-RES ovarian, 96.9%.

Consider `COc1cc(C2c3cc(OC(C)=O)c(OC)cc3CC3C(=O)OCC32)ccc1OC(C)=O` (stereo not given), for which the growth in the assay on SK-MEL-2 melanoma is 132%; in the assay on EKVX NSCLC, 111%; with SN12C renal, 93.2%; with UO-31 renal it was 78.2%; with TK-10 renal it was 122%; with ACHN renal, 94.3%. For the same molecule, the growth in the assay with CAKI-1 renal was 97.1%; in the assay with A498 renal, 180%; in the assay on CCRF-CEM leukemia, 92.4%; in the assay with MOLT-4 leukemia, 112%; in the assay with SR leukemia, 108%; in the assay with RPMI-8226 leukemia, 93.1%. For the same molecule, the growth in the assay with OVCAR-8 ovarian was 111%; in the assay on OVCAR-5 ovarian, 93.9%; with OVCAR-4 ovarian it was 99.2%; in the assay on SK-OV-3 ovarian it was 111%; in the assay on IGROV1 ovarian, 111%; in the assay on OVCAR-3 ovarian it was 121%. The values for the growth with HS 578T breast and in the assay with NCI/ADR-RES ovarian were 123% and 106%, respectively.

Take `OCCn1cc(-c2nc(-c3c[nH]c4ncccc34)cs2)c2cc(F)ccc21`: the growth with SK-MEL-2 melanoma was 66.2%; in the assay on EKVX NSCLC, 37.2%; in the assay with SN12C renal it was 80.3%; in the assay on UO-31 renal, 39.4%; in the assay on TK-10 renal it was 62.1%; in the assay with ACHN renal it was 65.8%. Also, the growth is 70.7% in the assay on CAKI-1 renal; 23% with A498 renal; 56% with CCRF-CEM leukemia; 54.5% with MOLT-4 leukemia; 22% in the assay with SR leukemia; 53.6% with RPMI-8226 leukemia. In addition, the growth in the assay on OVCAR-8 ovarian was 80.2%; with OVCAR-5 ovarian, 84.3%; with OVCAR-4 ovarian it was 52.4%; with SK-OV-3 ovarian, 70.1%; with IGROV1 ovarian it was 44.7%; with OVCAR-3 ovarian, 81%. Moreover, the growth was 70.9% with HS 578T breast and 82.6% with NCI/ADR-RES ovarian.

Take `COC(=O)c1nc(-c2ccccc2)oc1S(=O)(=O)Cc1ccccc1`: the growth was 80.2% in the assay with SK-MEL-2 melanoma; 119% with EKVX NSCLC; 93.5% in the assay with SN12C renal; 72.9% in the assay on UO-31 renal; 5.41% (active) in the assay on TK-10 renal; -35% (active) with ACHN renal. Further, the growth is 8.14% (active) with CAKI-1 renal; 98.1% in the assay on A498 renal; -6.08% (active) in the assay on CCRF-CEM leukemia; -9.29% (active) in the assay on MOLT-4 leukemia; -11.5% (active) in the assay with SR leukemia; 84.5% in the assay with RPMI-8226 leukemia. In addition, the growth with OVCAR-8 ovarian is 90.1%; in the assay with OVCAR-5 ovarian it was 102%; in the assay with OVCAR-4 ovarian, 101%; in the assay on SK-OV-3 ovarian it was 97.6%; with IGROV1 ovarian, 85.6%; in the assay on OVCAR-3 ovarian, 41.1%. Also, the growth was 110% with HS 578T breast and 97% in the assay on NCI/ADR-RES ovarian.

Regarding `CCC(=O)Oc1ccc(-c2ccccc2)cc1Br`, the growth in the assay on SK-MEL-2 melanoma was 110%; in the assay on EKVX NSCLC, 102%; in the assay with SN12C renal, 104%; with UO-31 renal, 102%; with TK-10 renal, 101%; in the assay on ACHN renal, 113%. For the same molecule, the growth in the assay on CAKI-1 renal is 98.7%; in the assay with A498 renal, 63.5%; in the assay with CCRF-CEM leukemia it was 102%; in the assay on MOLT-4 leukemia, 111%; with SR leukemia, 107%; in the assay with RPMI-8226 leukemia, 104%. Moreover, the growth in the assay on OVCAR-8 ovarian was 106%; in the assay with OVCAR-5 ovarian, 104%; in the assay with OVCAR-4 ovarian it was 105%; with SK-OV-3 ovarian, 120%; in the assay on IGROV1 ovarian, 112%; in the assay with OVCAR-3 ovarian, 114%. For the same molecule, the growth in the assay on HS 578T breast is 115%; in the assay on NCI/ADR-RES ovarian, 110%.

In the case of `CC(C)C1=NOC(=O)C1=Cc1cn(-c2ccccc2)nc1-c1ccc(F)cc1`, the growth in the assay with SK-MEL-2 melanoma was 94.6%; in the assay with EKVX NSCLC, 97.2%; with SN12C renal, 62.8%; in the assay on UO-31 renal it was 74.2%; with TK-10 renal, 75.2%; in the assay with ACHN renal, 71.4%. For the same molecule, the growth with CAKI-1 renal was 62.2%; in the assay with A498 renal, 82.2%; in the assay on CCRF-CEM leukemia it was 10.7%; with MOLT-4 leukemia it was 17.8%; in the assay with SR leukemia it was -17% (active); in the assay on RPMI-8226 leukemia, -17.4% (active). Also, the growth in the assay with OVCAR-8 ovarian was 60.2%; in the assay with OVCAR-5 ovarian, 95.2%; in the assay with OVCAR-4 ovarian it was 94.1%; in the assay with SK-OV-3 ovarian, 107%; in the assay on IGROV1 ovarian, 61.3%; in the assay with OVCAR-3 ovarian, 64%. Moreover, the values for the growth in the assay with HS 578T breast and in the assay with NCI/ADR-RES ovarian were 49.6% and 101%, respectively.

With `NC(=O)C(=O)c1ccccc1NC=O`, the growth in the assay with SK-MEL-2 melanoma was 112%; in the assay on EKVX NSCLC, 101%; in the assay with SN12C renal, 96.6%; with UO-31 renal, 60.9%; in the assay with TK-10 renal, 107%; with ACHN renal, 94.8%. Besides, the growth is 75.2% in the assay with CAKI-1 renal; 120% in the assay with A498 renal; 99.1% in the assay with CCRF-CEM leukemia; 108% with MOLT-4 leukemia; 113% with SR leukemia; 105% in the assay with RPMI-8226 leukemia. For the same molecule, the growth is 95.4% in the assay on OVCAR-8 ovarian; 102% in the assay on OVCAR-5 ovarian; 98.4% in the assay on OVCAR-4 ovarian; 97.4% in the assay on SK-OV-3 ovarian; 94.8% in the assay on IGROV1 ovarian; 110% in the assay on OVCAR-3 ovarian. In addition, the growth with HS 578T breast was 109%; in the assay with NCI/ADR-RES ovarian it was 89.6%.

For `N#CSc1c[nH]c2cccc(/C=C/C(=O)/C=C(/C=C/c3cccc4[nH]cc(SC#N)c34)OB(F)F)c12`, the growth is -65% (active) in the assay with SK-MEL-2 melanoma; -10.4% (active) in the assay with EKVX NSCLC; -21.8% (active) in the assay on SN12C renal; -76% (active) with UO-31 renal; -51.7% (active) with TK-10 renal; -48.9% (active) with ACHN renal. The growth in the assay on CAKI-1 renal is -12.5% (active); in the assay with A498 renal it was 28.2%; in the assay on CCRF-CEM leukemia, -10.9% (active); in the assay with MOLT-4 leukemia it was -14.4% (active); in the assay on SR leukemia it was 6.43% (active); in the assay with RPMI-8226 leukemia, -6.08% (active). The growth in the assay on OVCAR-8 ovarian is -26.1% (active); in the assay on OVCAR-5 ovarian, -10.8% (active); with OVCAR-4 ovarian, 7.06% (active); with SK-OV-3 ovarian, 78.7%; with IGROV1 ovarian, 3.87% (active); with OVCAR-3 ovarian, 2.33% (active). Further, the growth is 26.3% with HS 578T breast and 25.7% in the assay on NCI/ADR-RES ovarian.
